What was measured:
Test in all cases: yeast three-hybrid, YBZ-1, SC-Leu-His + 0.5 mM 3-AT, 4 days
Settings in all cases: tags: N-Gal4 AD-HA kept; label: inside an RPR1-promoter hybrid RNA with tandem MS2 sites; ssRNA
PUM1 PUF domain R3-RRR = PUM1 PUF domain R3-RRR (Homo sapiens, UniProt Q14671 828-1176, C935R;Q939R)
In short: (§1)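 Each repeat of the Pumilio-1 PUF domain was randomized at its three base-contacting residues, and these libraries were co-expressed from a centromeric plasmid with matching RNA elements in strain YBZ-1. After four days on SC-Leu (input) or SC-Leu-His + 0.5 mM 3-AT (selection), the repeat regions were PCR-amplified and Illumina-sequenced. The interaction score compares variant frequency between input and selection as a log change, computed in log2 with a pseudocount of 1 for absent variants.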

PUM1 PUF domain R3-LSG = PUM1 PUF domain R3-LSG (Homo sapiens, UniProt Q14671 828-1176, C935L;R936S;Q939G)
Sequence of PUM1 PUF domain R3-LSG (Q14671 828-1176 C935L/R936S/Q939G): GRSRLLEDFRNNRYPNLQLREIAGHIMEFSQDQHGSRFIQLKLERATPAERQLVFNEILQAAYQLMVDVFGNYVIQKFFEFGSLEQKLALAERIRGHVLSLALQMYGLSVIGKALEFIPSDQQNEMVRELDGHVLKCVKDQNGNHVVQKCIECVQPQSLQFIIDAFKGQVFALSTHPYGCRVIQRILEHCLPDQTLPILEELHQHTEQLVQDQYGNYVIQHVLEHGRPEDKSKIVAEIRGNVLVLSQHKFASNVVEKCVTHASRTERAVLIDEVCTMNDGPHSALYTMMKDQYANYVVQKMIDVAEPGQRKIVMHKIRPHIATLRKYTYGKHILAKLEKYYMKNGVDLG
In short: as §1

PUM1 PUF domain R3-SPT = PUM1 PUF domain R3-SPT (Homo sapiens, UniProt Q14671 828-1176, C935S;R936P;Q939T)
Sequence of PUM1 PUF domain R3-SPT (Q14671 828-1176 C935S/R936P/Q939T): as the sequence (Q14671 828-1176 C935L/R936S/Q939G) above, with L108S, S109P, G112T counted along it
In short: as §1

PUM1 PUF domain R3-LST = PUM1 PUF domain R3-LST (Homo sapiens, UniProt Q14671 828-1176, C935L;R936S;Q939T)
Sequence of PUM1 PUF domain R3-LST (Q14671 828-1176 C935L/R936S/Q939T): as the sequence (Q14671 828-1176 C935L/R936S/Q939G) above, with G112T counted along it
In short: as §1

PUM1 PUF domain R8-HYP = PUM1 PUF domain R8-HYP (Homo sapiens, UniProt Q14671 828-1176, N1122H;Q1126P)
Sequence of PUM1 PUF domain R8-HYP (Q14671 828-1176 N1122H/Q1126P): as the sequence (Q14671 828-1176 C935L/R936S/Q939G) above, with L108C, S109R, G112Q, N295H, Q299P counted along it
In short: as §1

PUM1 PUF domain R4-GPR = PUM1 PUF domain R4-GPR (Homo sapiens, UniProt Q14671 828-1176, N971G;H972P;Q975R)
Sequence of PUM1 PUF domain R4-GPR (Q14671 828-1176 N971G/H972P/Q975R): as the sequence (Q14671 828-1176 C935L/R936S/Q939G) above, with L108C, S109R, G112Q, N144G, H145P, Q148R counted along it
In short: as §1

PUM1 PUF domain R4-DFG = PUM1 PUF domain R4-DFG (Homo sapiens, UniProt Q14671 828-1176, N971D;H972F;Q975G)
Sequence of PUM1 PUF domain R4-DFG (Q14671 828-1176 N971D/H972F/Q975G): as the sequence (Q14671 828-1176 C935L/R936S/Q939G) above, with L108C, S109R, G112Q, N144D, H145F, Q148G counted along it
In short: as §1

Sequence of PUM1 PUF domain R3-RRR (Q14671 828-1176 C935R/Q939R): as the sequence (Q14671 828-1176 C935L/R936S/Q939G) above, with L108R, S109R, G112R counted along it

Sequence: GGCUAGAACUAGUGGAUCCCCCGGCGCCCGGCGGCUCGAGCCCGGGUAAGUGUAAUUAGUCUGCAUGCCGCCGGGCGCCAUGCCUGCAGGUCGACUCUAGAAAACAUG
- binding signal (PUM1 PUF domain R3-RRR): 3.73 log2 enrichment (interaction score)
- binding signal (PUM1 PUF domain R3-LSG): 1.48 log2 enrichment (interaction score)
- binding signal (PUM1 PUF domain R3-SPT): 1.18 log2 enrichment (interaction score)
- binding signal (PUM1 PUF domain R3-LST): 2.71 log2 enrichment (interaction score)

Sequence: GGCUAGAACUAGUGGAUCCCCCGGCGCCCGGCGGCUCGAGCCCGGGUAAGCGUAAAUAGUCUGCAUGCCGCCGGGCGCCAUGCCUGCAGGUCGACUCUAGAAAACAUG
- binding signal (PUM1 PUF domain R8-HYP): 5.46 log2 enrichment (interaction score)

Sequence: GGCUAGAACUAGUGGAUCCCCCGGCGCCCGGCGGCUCGAGCCCGGGUAAGGGUAAAUAGUCUGCAUGCCGCCGGGCGCCAUGCCUGCAGGUCGACUCUAGAAAACAUG
- binding signal (PUM1 PUF domain R8-HYP): 2.77 log2 enrichment (interaction score)

Sequence: GGCUAGAACUAGUGGAUCCCCCGGCGCCCGGCGGCUCGAGCCCGGGUAAGUGUAAGUAGUCUGCAUGCCGCCGGGCGCCAUGCCUGCAGGUCGACUCUAGAAAACAUG
- binding signal (PUM1 PUF domain R3-LSG): 2.82 log2 enrichment (interaction score)
- binding signal (PUM1 PUF domain R3-LST): 3.44 log2 enrichment (interaction score)

Sequence: GGCUAGAACUAGUGGAUCCCCCGGCGCCCGGCGGCUCGAGCCCGGGUAAGUGUACAUAGUCUGCAUGCCGCCGGGCGCCAUGCCUGCAGGUCGACUCUAGAAAACAUG
- binding signal (PUM1 PUF domain R4-GPR): 2.58 log2 enrichment (interaction score)
- binding signal (PUM1 PUF domain R4-DFG): 2.96 log2 enrichment (interaction score)

Reference: PMC8384837, “Expanding the binding specificity for RNA recognition by a PUF domain”
